A selection: hits, their analogues and other compounds. The true share with any hit is near 9.4%.
HTT cytoprotect = cytoprotection in Huntington HTT-Q103 PC12 cell model; PC12 HTT-Q103 induced, cytoprotection, ATP luminescence, 40 h; Potency, µM (top dose mostly 56.4 µM), without a hit: cytoprotection (ATP increase), actives largely listed as activators; hit rate 0.14% among 230,000; AID 1471; also: potency is read from the fitted curve at half-maximal effect; % of control where 0% means no effect; nearly all actives have a fitted effect of over 45% in size
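Stable PC12 Q103-GFP cells in serum-supplemented, phenol red-free DMEM; induction by tebufenozide at 100 nM final; compound dose series; cell viability quantified luminescently from ATP.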
HttQ103 aggreg = reduces HttQ103-GFP aggregates in PC12 cells; Potency, µM (top dose mostly 46.1 µM), without a hit: at the top dose activity change, negative = inhibition, actives largely listed as inhibitors; PC12 HttQ103-GFP aggregates, Acumen cytometry, 40 h; AID 1688; hit rate 1.1% among 220,000; also: potency is read from the fitted curve at half-maximal effect; % is scaled to controls: 0 for no effect and ±100 for the full control effect; nearly all actives have a fitted effect of over 60% in size
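Multiplexed with ATP-based cell death, this channel scores GFP aggregates in PC12 cells expressing inducible HTTex1-Q103-GFP. Induction used 100 nM tebufenozide; compounds were tested in concentration series.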
HPGD inh = HPGD (human) dehydrogenase inhibition. hit rate 4.3% among 150,000. Potency, µM, for inactives: at the top dose activity change, negative = inhibition, most hits filed as inhibitors. P15428. purified HPGD, NADH fluorescence kinetic, PGE2 substrate; active = well fitted inhibition curve with a large enough effect, not every such curve was filed as active; inconclusive = small, poorly fitted or top-dose-only effect, or another doubt; inactive = no such curve, though single readings can be large or run the other way; also: potency is read from the fitted curve at half-maximal effect; % is scaled to controls: 0 for no effect and ±100 for the full control effect
Target sequence (P15428 whole entry, looked up): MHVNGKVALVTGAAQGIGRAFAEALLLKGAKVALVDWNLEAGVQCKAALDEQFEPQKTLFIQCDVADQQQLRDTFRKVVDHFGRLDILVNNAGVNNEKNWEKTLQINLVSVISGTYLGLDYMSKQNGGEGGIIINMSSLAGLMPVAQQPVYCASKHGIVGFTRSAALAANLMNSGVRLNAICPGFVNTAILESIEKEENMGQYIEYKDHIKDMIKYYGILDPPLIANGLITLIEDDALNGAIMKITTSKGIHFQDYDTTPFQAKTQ
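20 nM HPGD preincubated 15 min at room temperature with compound in 50 mM Tris-HCl pH 8, 0.01% Tween 20. Started with 1 mM NAD+ and 30 uM prostaglandin E2; NADH fluorescence (360/450 nm) read 5 times over 30-s intervals, last minus first.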
IMPase cell inh = IMPase inhibition in cells. inhibition (IP1 accumulation), % at 46.1 µM. 120,000 tested, under 10 active. CHO-M1 cells, IP1 accumulation, HTRF TR-FRET ratio. P97697. AID 901; active = well fitted curve in the direction sought with a large enough effect in the signal ratio, not every such curve was filed as active; inconclusive = small, poorly fitted or top-dose-only effect, or a change in a side signal; inactive = no such curve, though single readings can be large or run the other way; the % refers to the signal ratio;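 also: cells stimulated with carbachol in lithium chloride buffer; plate controls were DMSO basal wells for no effect and reference inhibitor wells for full effect; higher means more IMPase inhibition seen as more IP1 and lower FRET ratio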
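Carbachol-driven Gq signalling in CHO-M1 cells (2000/well) generates IP1. Compounds that block IMPase raise IP1 and so reduce the FRET signal from Eu-anti-IP1 and d2-IP1 after a 10 min room-temperature lysis.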
ALDH1A1 block = inhibitors of human aldehyde dehydrogenase 1A1 | P00352 | Purified ALDH1A1, NADH fluorescence, propionaldehyde substrate | Potency, µM (top dose mostly 75.3 µM), inactives show top-dose activity, negative = inhibition, most hits filed as inhibitors | hit rate 7.3% among 220,000 | AID 1030; active = well fitted inhibition curve with a large enough effect, not every such curve was filed as active; inconclusive = small, poorly fitted or top-dose-only effect, or another doubt; inactive = no such curve, though single readings can be large or run the other way;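 also: potency is read from the fitted curve at half-maximal effect; plate controls were no enzyme wells and a reference inhibitor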
Target sequence (P00352 whole entry, looked up): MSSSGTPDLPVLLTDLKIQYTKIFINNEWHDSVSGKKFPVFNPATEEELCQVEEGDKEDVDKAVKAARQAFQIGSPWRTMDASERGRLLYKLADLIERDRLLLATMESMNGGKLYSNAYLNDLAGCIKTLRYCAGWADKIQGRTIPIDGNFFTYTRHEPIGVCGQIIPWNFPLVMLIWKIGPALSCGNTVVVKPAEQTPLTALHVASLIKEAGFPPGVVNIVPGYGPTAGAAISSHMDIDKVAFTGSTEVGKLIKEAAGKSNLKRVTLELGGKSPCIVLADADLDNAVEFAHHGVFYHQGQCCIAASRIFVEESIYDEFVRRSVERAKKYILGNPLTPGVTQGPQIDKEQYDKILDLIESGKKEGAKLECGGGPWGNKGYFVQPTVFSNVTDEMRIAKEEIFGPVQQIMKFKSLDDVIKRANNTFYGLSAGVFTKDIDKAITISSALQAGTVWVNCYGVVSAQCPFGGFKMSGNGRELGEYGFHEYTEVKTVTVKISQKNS
IMPase Li inh = membrane-permeable IMPase blocker, potentiated with lithium; CHO-M1 cells, IP1 TR-FRET (IP-One), carbachol + lithium; Potency, µM (titrated, usually from 59.4 µM), without a hit: at the highest dose activity, negative = IMPase inhibition, usual class: inhibitors; hit rate 0.35% among 210,000;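 also: IP1 builds up when IMPase is blocked and the TR-FRET signal falls; potency is read from the fitted curve at half-maximal effect; plate controls were basal vehicle for no effect and high inhibitor control for full effect; nearly all actives have a fitted effect of over 50% in size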
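Concentration–response in CHO-M1 cells, lithium-potentiated; 30 min at 37C. IP1 detected by competitive TR-FRET after 10 min lysis at RT. Hill-fitted AC50.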
* marks the source's active call; other numbers are inactive results; ? = inconclusive; . = no result shown; [ ] = dose if it differs, or a comment. Unless noted, calls follow the shape of the dose curve; as a rule, active = well fitted curve in the direction sought with a large enough effect; inconclusive = small, poorly fitted or top-dose-only effect, or another doubt; inactive = no such curve, though single readings can be large; an effect the other way counts as inactive or inconclusive.

SMILES	HTT cytoprotect	HttQ103 aggreg	HPGD inh	IMPase cell inh	ALDH1A1 block	IMPase Li inh
Oc1ccc(Cn2ccnc2)c2cccnc12	15%[10 µM]	26%[9.22 µM]	.	.	5%	2%
CCOC(=O)C1=C(C)N(C)C(=S)NC1c1ccccc1 (stereo not drawn)	16%[10 µM]	2%	-8%	-10	?	6%
C=CCn1c(=O)/c(=C/c2cc(OC)c(OC)c(OC)c2)s/c1=C(/C#N)c1nc2ccccc2n1C	-33%	-20%	-26%	2	1.4µM*	?
COc1ccc(Cc2cnc(N)nc2N)cc1OC	63%	?	.	.	.	.
Cc1cccc(C)c1NC(=S)NCCSc1ccc(Cl)cc1	0%	11µM*	.	.	5%	17%
CCC(=O)NC(=S)Nc1cccc(C(C)=O)c1	-11%	12%	-15%	-2	8%	13%[38.3 µM]
FC(F)(F)c1cc(CO[C@@H]2CCCN[C@H]2c2ccccc2)cc(C(F)(F)F)c1	-22%[1.9 µM]	.	.	2	.	.
Cc1ccc(NC(=S)NNC(=O)c2ccc(N3CCOCC3)c([N+](=O)[O-])c2)cc1Cl	19%[10 µM]	?	-11%	1	7.9µM*	1%
C#CCCCO/N=C1/C[C@@H](O)[C@@H](O)[C@@H]2[C@H]3C(=O)N(c4ccc(F)cc4F)C(=O)[C@@H]3CC[C@@H]12	12%[10 µM]	.	.	.	5%[13.5 µM]	.
O=C(C1CCN(C2CC(=O)N(Cc3ccccc3)C2=O)CC1)N1CCCCCC1 (stereo not drawn)	12%	15%	?	3	11µM*	16%[38.3 µM]
COc1cc(CCC(=O)OCC(=O)NC2CCCC(C)C2C)cc(OC)c1OC (stereo not drawn)	-38%	-3%	.	.	?	-2%
CNC(=O)CSc1nnc(-c2ccco2)n1-c1ccccc1OC	-20%[10 µM]	3%	-5%	?	20µM*	2%[38.3 µM]
COC(=O)/C(=C/c1ccco1)NC(=O)c1ccc(Br)o1	.	18%	.	.	20µM*	1%
COc1ccc(CNC(=O)Cn2cnc3c(=O)n(C)c(=O)n(C)c32)cc1	-10%[0.074 µM]	0.63µM*	-10%	6	-9%	4%[38.3 µM]
COc1cc(C2CC(=O)Nc3ccc4ccccc4c32)ccc1OC(=O)C(C)C (stereo not drawn)	.	.	.	12	.	.
N#CC(c1ccc(Cl)nn1)c1ccc(Cl)cc1Cl (stereo not drawn)	-12%	-1%	-6%	9	6.3µM*	26%[38.3 µM]
COCCCN1C(=O)c2ccc(C(=O)Nc3ccccc3OC)cc2C1=O	-4%	-6%	-10%	-7	?	26%[38.3 µM]
CCCCn1c(=O)c2c(c3ccccc31)OCC(=O)N2	-24%[0.074 µM]	4%[9.22 µM]	-11%	7	20µM*	-2%[38.3 µM]
CCN(CC)S(=O)(=O)c1ccc(N2CCOCC2)c(NS(=O)(=O)c2cc(C(C)(C)C)ccc2C)c1	?	0%	-15%	.	14µM*	7%
COc1ccc2c(c1)Cc1sc(NC(=O)c3ccccc3)nc1-2	-29%	-14%	?	3	?	23%[38.3 µM]
Cc1cc(C)n(C(=O)CCNC(=O)c2ccccc2Br)n1	4%	5%	7.9µM*	-1	-1%	-7%[38.3 µM]
COc1ccc(C(=O)N2CCC3(CC2)CN(CC(C)C)C3)cc1	-20%	.	-13%	.	0%	3%
O=C(NCCO)C(=O)c1c(-c2ccccc2)cc2ccccn12	-18%	10%	.	.	0%	-1%
O=C(NCc1cccnc1)c1ccc(NC(=O)c2ccco2)cc1	19%[10 µM]	-10%	-8%	5	10%	-5%
COc1cccc(-c2nc(N3CCNCC3)c3ccccc3n2)c1	7%	.	-6%	.	1%	21%
SMILES	HTT cytoprotect	HttQ103 aggreg	HPGD inh	IMPase cell inh	ALDH1A1 block	IMPase Li inh
COC(=O)C(N)CS (stereo not drawn)	?	.	25µM*	.	?	-1%
CC(CN(C)C)C(C)(O)Cc1ccc(Cl)cc1 (stereo not drawn)	7%	2%	-8%	.	?	2%
O=C(c1cnccn1)N1CCC[C@@]2(CCN(c3cccc(-c4ccccc4)c3)C2)C1	-6%	.	-12%	.	-9%	14%
CCCCn1nnnc1SCC(=O)Nc1ccc(F)cc1	-5%	-8%	-5%	-6	?	-19%[38.3 µM]
O=C(NC(=S)NNC(=O)c1ccccc1F)c1cccnc1	-2%[10 µM]	0%[9.22 µM]	.	.	7.1µM*	.
NC(=S)N=Nc1c(O)n(Cc2ccccc2)c2ccccc12	16%[10 µM]	?	-8%	.	2.5µM*	-1%
O=S(=O)(c1ccccc1)c1nc(-c2ccco2)oc1N1CCCCCC1	20%[10 µM]	-1%	?	4	0.2µM*	17%[38.3 µM]
O=C(Cn1cc(C(=S)N2CCOCC2)c2ccccc21)N1CCOCC1	-7%	-11%	-6%	9	2%	-5%[38.3 µM]
O=C(/C=C/Nc1cccc(F)c1)c1ccco1	4%[10 µM]	-17%	-26%	-1	-13%	4%[38.3 µM]
CO[C@@H]1C=CO[C@]2(C)Oc3c(C)c(O)c4c(O)c(c(C=NN5CCN(C)CC5)c(O)c4c3C2=O)NC(=O)C(C)=CC=C[C@H](C)[C@H](O)[C@H](C)[C@H](O)[C@H](C)[C@H](OC(C)=O)[C@H]1C	-6%[40.3 µM]	.	-3%	-1[20.6 µM]	-2%[20.9 µM]	6%
Cc1cccc(-n2c(-c3ccccc3)cn3c4c(=O)[nH]c(=O)n(C)c4nc23)c1	.	.	.	2	.	.
CNCCCCc1cnc(C)c2[nH]c3ccccc3c12	3.5µM*	.	?	.	?	10%
O=C(CN1CCN(c2ccc(F)cc2)CC1)c1ccc2c(c1)OCO2	-21%	20%	-2%	2	8.9µM*	5%[38.3 µM]
CCOC(=O)c1ccc(N2C(=O)CC(Nc3ccc(CCO)cc3)C2=O)cc1 (stereo not drawn)	-3%	?	-23%	-4	16µM*	15%[38.3 µM]
O=C(NN1C(=O)C2C3C=CC(O3)C2C1=O)c1cccc(Br)c1 (stereo not drawn)	?	3%	.	.	28µM*	1%
CCn1c(COc2ccc3c(c2)OCO3)nnc1SCC(=O)c1ccccc1	3%	?	22µM*	5	?	19%[38.3 µM]
COC(=O)c1ccc(O)c(Sc2cc(C(=O)OC)ccc2O)c1	-20%[10 µM]	?	4µM*	0	13µM*	19%
COC(=O)N/N=C/c1cn(Cc2ccccc2Cl)c2ccccc12	-16%[10 µM]	-20%	-11%	7	-4%	11%
COC(=O)C1=C(C)N(CCc2ccc(OC)c(OC)c2)C(=O)/C1=C\N(C)C	-6%	?	-7%	-4	14µM*	35%[38.3 µM]
Cn1c(=O)c(-c2cccs2)nc2cnc(OCc3ccccc3)nc21	-5%	.	.	.	?	-12%
CC(C)Oc1cccc(C(=O)Nc2ccc3oc(-c4cccc(Cl)c4)nc3c2)c1	.	.	.	-5	.	.
N#Cc1c(NC(=O)C2CC(c3ccccc3O)=NO2)sc2c1CCC2 (stereo not drawn)	7%[10 µM]	-9%	25µM*	-7	11µM*	2%
Cc1ccsc1/C=N/NC(=O)CNC(=O)c1cccc([N+](=O)[O-])c1C	-16%	16%	.	.	12%	0%
Fc1ccc(C2CC(c3ccco3)=NN2c2ccccc2)cc1 (stereo not drawn)	-21%	11%	?	-16	8%	-1%[38.3 µM]

High-throughput results from PubChem.
